Inconclusive results are not listed. Activity calls are given as the source filed them. Unless noted, the call rests on the fitted dose curve; in most records, active means well fitted curve in either direction with a large enough effect (not every such curve was filed as active); inconclusive means small, poorly fitted or top-dose-only effect, or another doubt; inactive means flat fitted curve, though single readings scatter.
Key:
[1] = target: Lysosomal acid glucosylceramidase (Homo sapiens) (UniProt P04062); test: Glucocerebrosidase-p2 (AID 348; in the data active means potency below about 10 µM; further: potency means the concentration at half of the fitted maximal effect); conditions: purified GBA, blue fluorogenic substrate, 40 min
Chain of Lysosomal acid glucosylceramidase (Homo sapiens) (P04062 whole entry, looked up): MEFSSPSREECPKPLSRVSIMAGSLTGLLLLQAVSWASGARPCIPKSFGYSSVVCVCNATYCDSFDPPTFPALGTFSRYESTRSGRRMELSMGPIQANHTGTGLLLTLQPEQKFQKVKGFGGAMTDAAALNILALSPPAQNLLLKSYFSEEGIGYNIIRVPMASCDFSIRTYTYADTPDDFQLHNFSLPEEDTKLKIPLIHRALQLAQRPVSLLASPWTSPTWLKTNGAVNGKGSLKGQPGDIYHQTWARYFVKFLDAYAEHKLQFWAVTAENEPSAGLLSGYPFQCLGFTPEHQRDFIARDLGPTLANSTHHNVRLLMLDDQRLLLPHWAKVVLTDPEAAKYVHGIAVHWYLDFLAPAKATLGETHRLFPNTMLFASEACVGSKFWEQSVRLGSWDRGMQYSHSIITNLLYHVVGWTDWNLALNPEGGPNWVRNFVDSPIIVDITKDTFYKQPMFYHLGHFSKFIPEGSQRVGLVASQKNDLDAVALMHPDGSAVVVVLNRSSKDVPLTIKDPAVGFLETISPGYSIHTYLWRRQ
Procedure, shortened: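 Compounds titrated from 0.6 nM upwards against 0.2 nM enzyme in pH 5.9 citric acid/KH2PO4, taurocholate, tween-20; blue fluorogenic substrate 80 uM, 40 min room temperature, stopped and read Ex 365/Em 440 for AC50.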

[2] = AP1 Signaling Pathway (AID 357); conditions: ME-180 AP-1-bla reporter, EGF-induced, beta-lactamase ratio, 5 h; at 7.69 µM (top of the series) unless noted;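 further: ME-180 reporter cells stimulated with EGF at its EC50 level; on the % scale 0 is the no-effect control and ±100 the full control effect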
Procedure, shortened: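 AP-1-bla ME-180 cells, Opti-MEM + 0.5% dialyzed FBS, plated overnight 37 °C. Cpd titration + EC50 EGF, 5 h 37 °C. CCF4 2.5 h RT; ex 405, em 460/530 ratio → %activity, AC50.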

[3] = target: Cytochrome P450 1A2 (Homo sapiens) (UniProt P05177); test: p450-cyp1a2 (AID 410; calls by dose curve; further: potency means the concentration at half of the fitted maximal effect;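 on activity change, negative = inhibition: -100% = full effect of reference inhibitor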); conditions: recombinant CYP1A2, luciferin-ME demethylation, luminescence; series mostly up to 11.4 µM
Chain of Cytochrome P450 1A2 (Homo sapiens) (P05177 whole entry, looked up): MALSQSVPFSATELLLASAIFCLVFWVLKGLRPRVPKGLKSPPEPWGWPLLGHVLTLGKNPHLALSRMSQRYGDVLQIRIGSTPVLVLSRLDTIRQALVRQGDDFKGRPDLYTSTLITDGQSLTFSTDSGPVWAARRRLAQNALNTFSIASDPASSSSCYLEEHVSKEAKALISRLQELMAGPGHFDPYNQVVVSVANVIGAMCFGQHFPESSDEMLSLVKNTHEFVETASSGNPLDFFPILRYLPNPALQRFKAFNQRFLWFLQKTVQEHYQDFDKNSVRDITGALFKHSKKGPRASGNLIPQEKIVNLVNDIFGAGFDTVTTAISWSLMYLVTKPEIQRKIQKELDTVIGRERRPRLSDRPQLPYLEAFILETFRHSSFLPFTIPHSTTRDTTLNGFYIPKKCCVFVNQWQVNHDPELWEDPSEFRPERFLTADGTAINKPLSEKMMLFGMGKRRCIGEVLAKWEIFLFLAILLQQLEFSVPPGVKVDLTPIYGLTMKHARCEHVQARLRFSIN
Procedure, shortened: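 Human CYP1A2 (20nM) demethylated Luciferin-ME at its Km (100uM) in 100mM KPO4. After 10 min compound preincubation, NADPH regeneration ran the reaction 60 min at room temperature. Luciferin was read by luminescence, normalized to 57 uM furafylline.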

[4] = NFAT Signaling Pathway (AID 444); conditions: Jurkat NFAT-bla M1, carbachol, beta-lactamase ratio, 5 h; at 7.69 µM (top of the series) unless noted;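 further: carbachol stimulus at about its EC50 of 1 µM final; on the % scale 0 is the no-effect control and ±100 the full control effect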
Procedure, shortened: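 Jurkat cells with NFAT-driven β-lactamase reporter and co-expressed M1 receptor, stimulated with carbachol (final 1 uM, ~EC50), compound titration, 5 h at 37 °C. CCF4 loaded 1 h at RT; 460/530 nm ratio gave %activity and AC50.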

[5] = Stat Signaling Pathway (AID 446); conditions: ME-180 SIE beta-lactamase reporter, IL-6 stimulated, 5 h; at 7.69 µM (top of the series) unless noted;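 further: ME-180 cervical cancer cells given 40 pM IL-6 alongside compound; SIE-controlled beta-lactamase reporter measured as 460/530 nm FRET emission ratio; on the % scale 0 is the no-effect control and ±100 the full control effect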
Procedure, shortened: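 ME-180 cells carrying a SIE-driven beta-lactamase reporter are stimulated with 40 pM IL-6 for 5 h at 37C in the presence of compound. The 460/530 nm FRET substrate ratio is read after 2.5 h at RT. Data are normalised to 300 pM IL-6 and to 125 nM JAK inhibitor controls.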

[6] = target: Glucocorticoid receptor (Homo sapiens) (UniProt P04150); test: GR-GFP Redistribution (AID 450;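 active means compounds whose dose series gives a full or clear partial fitted curve of increased nuclear translocation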; further: potency means the concentration at half of the fitted maximal effect); conditions: U2OS GR-GFP nuclear translocation, laser cytometry, 2 h
Chain of Glucocorticoid receptor (Homo sapiens) (P04150 whole entry, looked up, the tested form may be a part): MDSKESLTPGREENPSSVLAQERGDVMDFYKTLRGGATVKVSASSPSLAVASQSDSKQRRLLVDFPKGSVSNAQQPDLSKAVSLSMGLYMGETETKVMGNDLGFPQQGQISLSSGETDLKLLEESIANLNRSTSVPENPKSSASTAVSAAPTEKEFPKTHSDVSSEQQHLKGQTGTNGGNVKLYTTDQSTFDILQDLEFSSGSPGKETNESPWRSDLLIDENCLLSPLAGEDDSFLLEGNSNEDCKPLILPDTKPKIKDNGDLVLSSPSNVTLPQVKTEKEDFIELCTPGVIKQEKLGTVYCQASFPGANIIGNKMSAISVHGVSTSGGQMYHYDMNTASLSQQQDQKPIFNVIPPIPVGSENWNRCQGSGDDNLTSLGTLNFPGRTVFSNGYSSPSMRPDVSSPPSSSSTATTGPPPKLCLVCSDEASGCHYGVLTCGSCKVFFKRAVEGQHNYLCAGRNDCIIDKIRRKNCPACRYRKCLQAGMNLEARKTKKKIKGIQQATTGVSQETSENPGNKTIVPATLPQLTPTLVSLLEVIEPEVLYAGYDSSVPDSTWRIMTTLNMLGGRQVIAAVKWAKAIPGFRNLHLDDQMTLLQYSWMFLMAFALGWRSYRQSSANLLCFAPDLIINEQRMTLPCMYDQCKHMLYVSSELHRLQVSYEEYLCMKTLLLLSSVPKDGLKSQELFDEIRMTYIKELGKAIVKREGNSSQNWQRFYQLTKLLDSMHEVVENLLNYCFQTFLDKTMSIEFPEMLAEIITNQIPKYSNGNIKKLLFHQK

[7] = target: Glucocorticoid receptor (Homo sapiens) (UniProt P04150); test: GR-EFC Redistribution (AID 451; calls by dose curve; further: potency means the concentration at half of the fitted maximal effect); conditions: CHO-K1 GR-EFC translocation, beta-gal luminescence, 2 h
Procedure, shortened: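 CHO-K1 cells expressing nuclear EA and GR-ED fragments of b-gal; compounds titrated up to 46 uM final, 2 h at 37 C. GR nuclear translocation read as complemented b-gal luminescence after 1 h RT detection.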

[8] = target: Mitogen-activated protein kinase 10 (Mus musculus) (UniProt Q61831); test: JNK3 AlphaScreen Assay (AID 530); conditions: JNK3 lysate, c-Jun phosphorylation; series mostly up to 57.1 µM;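 further: kinase came from lysate of stimulated human HepG2 cells; signal reports phosphorylation of biotinylated GST-cJun 1-79 at Ser73 with 10 µM ATP; on the % scale 0 is the no-effect control and ±100 the full control effect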
Procedure, shortened: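 qHTS format: compounds tested as titrations against IL-1beta/TNF-alpha-activated HepG2 lysate JNK3 with biotin-GST-cJun substrate and 10 uM ATP at room temperature. Loss of anti-phospho-cJun AlphaScreen signal indicates inhibition.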

[9] = target: 3',5'-cyclic-AMP phosphodiesterase 4B (Homo sapiens) (UniProt Q07343); test: qHTS Assay for Inhibitors of PDE-IV (AID 607; active means well fitted activation curve with a large enough effect in the main read-out, with a control signal flat, not every such curve was filed as active; further: % of control where 0% means no effect); conditions: HEK293 ACTOne CNG channel cells, membrane potential fluorescence; series mostly up to 22.9 µM
Chain of 3',5'-cyclic-AMP phosphodiesterase 4B (Homo sapiens) (Q07343 whole entry, looked up): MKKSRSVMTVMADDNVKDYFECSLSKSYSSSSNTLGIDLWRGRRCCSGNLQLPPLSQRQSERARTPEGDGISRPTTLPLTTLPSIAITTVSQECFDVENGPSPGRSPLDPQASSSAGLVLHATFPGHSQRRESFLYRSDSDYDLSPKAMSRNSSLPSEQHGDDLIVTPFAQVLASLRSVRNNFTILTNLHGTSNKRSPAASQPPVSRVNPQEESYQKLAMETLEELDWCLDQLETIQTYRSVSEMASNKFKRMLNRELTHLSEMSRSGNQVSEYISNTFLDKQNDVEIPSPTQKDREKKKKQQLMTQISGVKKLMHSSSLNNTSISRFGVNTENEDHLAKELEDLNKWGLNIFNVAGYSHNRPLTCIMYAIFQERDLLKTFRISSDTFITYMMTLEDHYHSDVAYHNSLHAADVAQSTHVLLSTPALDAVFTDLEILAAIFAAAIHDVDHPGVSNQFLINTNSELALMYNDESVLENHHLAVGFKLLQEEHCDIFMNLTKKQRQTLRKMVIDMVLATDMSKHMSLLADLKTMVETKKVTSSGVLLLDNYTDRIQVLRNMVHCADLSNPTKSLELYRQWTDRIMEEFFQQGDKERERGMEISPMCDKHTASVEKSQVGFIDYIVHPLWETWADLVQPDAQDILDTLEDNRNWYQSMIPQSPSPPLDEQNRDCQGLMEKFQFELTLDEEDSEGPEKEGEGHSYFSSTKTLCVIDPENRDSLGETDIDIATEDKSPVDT
Procedure, shortened: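 HEK293 ACTOne cells with CNG channel (1000/well), endogenous PDE4; membrane potential dye, compounds up to 22.9 uM final. Fluorescence Ex 535/Em 590; RO 20-1724 (100 uM final) as reference.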

[10] = test system: HIV-1 nucleocapsid protein NCp7 (binding to TG oligonucleotide); test: HIV Nucleocapsid (AID 346; call rule not given here;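 further: potency means the concentration at half of the fitted maximal effect; potency is for inhibitors that block NC binding and lower polarization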); conditions: HIV-1 NC / fluorescein-TGTGTGTG probe, fluorescence polarization
Procedure, shortened: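 Reagents dispensed (10 nM TG4xF, 100 nM HIV-1 NC), plates spun, compounds pin-transferred, then incubated 1 hr at room temperature before FP imaging. Buffer: Hepes pH 7.5, 250mM NaCl, 1uM ZnCl2, 100 uM TCEP, 5 mM 2-mercaptoethanol.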

[11] = target: Cytochrome P450 2C19 (Homo sapiens) (UniProt P33261); test: qHTS Assay for Inhibitors and Substrates of Cytochrome P450 2C19 (AID 899; active means well fitted inhibition curve with a large enough effect; further: on the % scale 0 is the no-effect control and ±100 the full control effect; nearly all actives have a fitted effect of over 60% in size); conditions: recombinant CYP2C19, luciferin-H EGE luminescence; series mostly up to 11.4 µM
Chain of Cytochrome P450 2C19 (Homo sapiens) (P33261 whole entry, looked up): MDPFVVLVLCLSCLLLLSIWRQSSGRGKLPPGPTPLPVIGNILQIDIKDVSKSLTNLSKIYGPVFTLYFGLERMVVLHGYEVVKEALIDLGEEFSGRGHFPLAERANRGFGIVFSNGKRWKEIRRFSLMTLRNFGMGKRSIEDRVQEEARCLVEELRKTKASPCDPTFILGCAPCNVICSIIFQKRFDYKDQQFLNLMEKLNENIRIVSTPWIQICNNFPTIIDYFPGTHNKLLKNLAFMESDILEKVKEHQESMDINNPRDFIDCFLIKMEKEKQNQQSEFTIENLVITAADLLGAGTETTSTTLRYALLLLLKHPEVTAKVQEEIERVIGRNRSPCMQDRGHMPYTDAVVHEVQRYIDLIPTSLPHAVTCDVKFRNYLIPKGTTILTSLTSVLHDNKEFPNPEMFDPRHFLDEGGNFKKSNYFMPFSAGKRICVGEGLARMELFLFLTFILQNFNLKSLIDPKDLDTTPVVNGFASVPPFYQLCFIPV
Procedure, shortened: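 5 nM human CYP2C19 with 10uM Luciferin-H EGE (at KM) in 50mM KPO4, compound preincubated 10 min at 37C, then NADPH regeneration for 60 min at 37C. Luciferin read by luminescence after detection reagent; normalized to 57uM ketoconazole as full inhibition.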

Nc1nc(N)c(Cn2ccnc2)c(=O)[nH]1
inactive: Potency [1] > 11.4 µM | activity change, negative = inhibition [2] -1.23% | Potency [3] | activity change, negative = inhibition [4] 17.6% | activity, negative = inhibition [5] 7.55% | Potency [6] > 46 µM | Potency [7] > 9.22 µM | activity change, negative = inhibition [8] 2.41% [at 11.4 µM] | outcome [9]

CN(C)Cc1ccccc1-c1ccc2ncnc(N(C)Cc3ccco3)c2c1
inactive: Potency [10] > 20 µM

COc1cc2c(cc1OC)[C@@]13CCN4CC5=CCO[C@H](CC(=O)O)[C@@H]([C@H]1N2)[C@H]5C[C@H]43
inactive: Potency [1] > 11.4 µM | activity change, negative = inhibition [2] -1.41% | Potency [3] | activity change, negative = inhibition [4] 9.02% | activity, negative = inhibition [5] 1.37% | Potency [6] > 46 µM | Potency [7] > 9.22 µM | activity change, negative = inhibition [8] 4.42% [at 11.4 µM]

Cn1c(=O)c(-c2ccccc2)nc2cnc(N3CCNCC3)nc21
inactive: Potency [10] > 20 µM

O=C(c1ccncc1)N1CCC2(CCCN(c3ccc(-c4ccccc4)cc3)C2)CC1
inactive: Potency [10] > 20 µM

COc1ccc(CNc2ccnc(-c3cccc(C#N)c3)n2)c(OC)c1
inactive: Potency [10] > 20 µM

c1csc(CN2CCCC3(CCNCC3)C2)n1
inactive: Potency [10] > 20 µM | Potency [1] > 11.4 µM | activity change, negative = inhibition [2] 10.8% | Potency [3] | activity change, negative = inhibition [4] -10.2% | activity, negative = inhibition [5] -5.01% | Potency [7] > 46 µM | outcome [9]

COc1cc2c(cc1OC)[C@]13CC[N@+]4(C)CC5=CCO[C@H]6CC(=O)N2[C@@H]1[C@@H]6[C@@H]5C[C@]34O
inactive: Potency [1] > 11.4 µM | activity change, negative = inhibition [2] -12.3% | activity change, negative = inhibition [3] -11.4% [at 2.29 µM] | activity change, negative = inhibition [4] 4.86% | activity, negative = inhibition [5] -5.46% | Potency [6] > 46 µM | Potency [7] > 9.22 µM | activity change, negative = inhibition [8] 1.38% [at 11.4 µM] | outcome [9]

COc1ccc(Oc2ncc3nc(C)c(=O)n(Cc4cccc(OC)c4)c3n2)cc1
inactive: Potency [10] > 20 µM

COC(=O)[C@H]1C(=O)[C@H](C(=O)OC)[C@@H]2CC[C@H]1N2C
inactive: Potency [1] > 11.4 µM | activity change, negative = inhibition [2] 12.9% | activity change, negative = inhibition [4] 11.3% | activity, negative = inhibition [5] 7.99% | Potency [6] > 46 µM | Potency [7] > 9.22 µM | activity change, negative = inhibition [8] 4.63% [at 11.4 µM] | outcome [9]
active: Potency [3] 0.794 µM

O=C(Oc1ccccc1)N1CCC[C@@]2(CCN(Cc3nccs3)C2)C1
inactive: Potency [10] > 20 µM | Potency [1] > 11.4 µM | activity change, negative = inhibition [2] -15.6% | activity change, negative = inhibition [4] -0.597% | activity, negative = inhibition [5] -14.8% | Potency [7] > 46 µM | Potency [8] | outcome [9]

O=C(Nc1ccccc1)N1CC[C@@]2(CCCN(C(=O)c3csnn3)C2)C1
inactive: Potency [10] > 20 µM

CCC1(CCSC(=N)N)C(=O)NC(=O)NC1=O
inactive: Potency [1] > 11.4 µM | activity change, negative = inhibition [2] 6.2% | activity change, negative = inhibition [3] -10.9% [at 2.29 µM] | activity change, negative = inhibition [4] 1.26% | activity, negative = inhibition [5] -4.63% | Potency [6] > 46 µM | Potency [7] > 9.22 µM | activity change, negative = inhibition [8] 3.03% [at 11.4 µM] | outcome [9]

NC(=O)c1ccc(C(=O)Nc2ccc([As](=O)(O)O)cc2)cc1
inactive: Potency [1] > 11.4 µM | activity change, negative = inhibition [2] -1.92% | activity change, negative = inhibition [3] -13.8% [at 2.29 µM] | activity change, negative = inhibition [4] 26.9% | activity, negative = inhibition [5] 5.04% | Potency [6] > 46 µM | Potency [7] > 9.22 µM | activity change, negative = inhibition [8] 1.99% [at 11.4 µM] | outcome [9]

c1ccc(CCN2CCOCC2)nc1
inactive: Potency [1] > 11.4 µM | activity change, negative = inhibition [2] -2.6% | activity change, negative = inhibition [3] -3% [at 2.29 µM] | activity change, negative = inhibition [4] 11.7% | activity, negative = inhibition [5] 4.66% | Potency [6] > 46 µM | Potency [7] > 9.22 µM | activity change, negative = inhibition [8] 1.44% [at 11.4 µM] | outcome [9]

O=C(O)CS(=O)(=O)C(c1ccccc1)c1ccccc1
inactive: Potency [1] > 11.4 µM | activity change, negative = inhibition [2] -6.22% | activity change, negative = inhibition [3] -15.7% [at 2.29 µM] | activity change, negative = inhibition [4] -2.65% | activity, negative = inhibition [5] 3.8% | Potency [6] > 46 µM | Potency [7] > 9.22 µM | activity change, negative = inhibition [8] 1.62% [at 11.4 µM] | outcome [9] | Potency [11]

CC1=C2C(=O)[C@@H]3[C@@H](CC=C4C[C@@H](O)CC[C@@]43C)[C@H]2CC[C@@]12O[C@H]1C[C@H](C)CN[C@H]1[C@@H]2C
inactive: Potency [1] > 11.4 µM | activity change, negative = inhibition [2] 1.78% | Potency [3] | activity change, negative = inhibition [4] 3.5% | activity, negative = inhibition [5] 0.17% | Potency [6] > 46 µM | Potency [7] > 9.22 µM | activity change, negative = inhibition [8] 0.541% [at 11.4 µM] | outcome [9]

O[C@H](CN1CC1)[C@@H](O)CN1CC1
inactive: Potency [1] > 11.4 µM | activity change, negative = inhibition [2] 10.5% | Potency [3] | activity change, negative = inhibition [4] -21.2% | activity, negative = inhibition [5] 2.88% | Potency [6] > 46 µM | Potency [7] > 9.22 µM | activity change, negative = inhibition [8] 2.9% [at 11.4 µM] | outcome [9]

NC[C@@H](O)CSP(=O)(O)O
inactive: Potency [1] > 11.4 µM | activity change, negative = inhibition [2] -1.23% | Potency [3] | activity change, negative = inhibition [4] -18.7% | activity, negative = inhibition [5] 2.46% | Potency [6] > 46 µM | Potency [7] > 9.22 µM | outcome [9]

— PubChem BioAssay (NCATS)
